Test results published in the supplement of paper PMC3414501.
Where a name gives a salt, the structure may show the parent alone. A number with no mark means an inactive call.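 The calls were made as follows: active = HIS4 sensitivity z-score above 5 vs DMSO controls; inactive = score 5 or below.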

Test system: S. cerevisiae NKY1551 his4x/his4B, sporulating
Assay: HIS4 meiotic recombination assay sensitivity score (z-score vs DMSO controls); higher = stronger inhibition of sporulation/recombination, active = hit call of the paper
Conditions: stock concentration (mM, diluted 1:100): 7.3
Procedure: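 NIH Clinical Collection compounds were added 1:100 from stock (about 100 µM final) to S. cerevisiae. Growth: average doubling time (AvgG) over 24 h of BY4741 (wild-type) or AD1-9 (drug-efflux-pump deficient) in rich media. HIS4: the his4x/his4B heteroallelic recombination reporter strain (SK1) was sporulated 5 h with compound at 30°C, then colony density was read on -his plates after 48 h. Sensitivity score = (compound − mean of 8 DMSO controls)/SD of DMSO controls. Hit cutoffs are >2 for growth and >5 for sporulation.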

SMILES | HIS4 meiotic recombination assay sensitivity score
CN1[C@@H]2CC(OC(=O)[C@H](CO)c3ccccc3)C[C@H]1[C@@H]1O[C@@H]12 (stereo not given in full) | -0.64

Same assay, conditions: stock concentration (mM, diluted 1:100): 7.6

SMILES | HIS4 meiotic recombination assay sensitivity score
CN1CC[C@]23CCCC[C@H]2[C@H]1Cc1ccc(O)cc13 [Levorphanol tartrate] | -1.13

Same assay, conditions: stock concentration (mM, diluted 1:100): 8.2

SMILES | HIS4 meiotic recombination assay sensitivity score
COc1ccc2c(c1)[C@]13CCCC[C@@H]1[C@H](C2)N(C)CC3 [Dextromethorphan hydrobromide] | 5.52 (active)

Same assay, conditions: stock concentration (mM, diluted 1:100): 8.7

SMILES | HIS4 meiotic recombination assay sensitivity score
CC(=O)O[C@H]1C[C@@H]2CC[C@@H]3[C@H](CC[C@@]4(C)[C@H]3C[C@H]([N+]3(C)CCCCC3)[C@@H]4OC(C)=O)[C@@]2(C)C[C@@H]1[N+]1(C)CCCCC1 [Pancuronium] | -0.44

Same assay, conditions: stock concentration (mM, diluted 1:100): 9.7

SMILES | HIS4 meiotic recombination assay sensitivity score
CN1CCC(c2ccc(F)cc2)C(COc2ccc3c(c2)OCO3)C1 (stereo not given) [Methyl paroxetine] | 10.7 (active)

Same assay, conditions: stock concentration (mM, diluted 1:100): 9.8

SMILES | HIS4 meiotic recombination assay sensitivity score
CN1CC[C@]2(c3cccc(O)c3)Cc3nc4ccccc4cc3C[C@H]2C1 | 0.28

Same assay, conditions: stock concentration (mM, diluted 1:100): 9.9

SMILES | HIS4 meiotic recombination assay sensitivity score
CCCCCCCCCOc1ccc2[nH]cc(CCN)c2c1 [5-Nonyloxytryptamine] | -2.09

Same assay, conditions: stock concentration (mM, diluted 1:100): 10

SMILES | HIS4 meiotic recombination assay sensitivity score
CC(C)[C@]12O[C@H]1[C@@H]1O[C@]13[C@]1(O[C@H]1C[C@H]1C4=C(CC[C@@]13C)C(=O)OC4)[C@@H]2O [Triptolide] | 0.28
COc1cc2c(cc1OC)[C@@]13CCN4CC5=CCO[C@H]6CC(=O)N2[C@H]1[C@H]6[C@H]5C[C@H]43 [Brucine] | 0.05
CN1C(=O)CN=C(c2ccccc2)c2cc([N+](=O)[O-])ccc21 [Nimetazepam] | -0.26
c1ccc2c3c([nH]c2c1)CNCC3 [Tryptoline] | -3.38
CNC1CC(c2ccc(Cl)c(Cl)c2)c2ccccc21 (stereo not given) [Indatraline] | -0.83
CN=C1CN(O)C(c2ccccc2)=c2cc(Cl)ccc2=N1 [Chlordiazepoxide] | -1.07
C[C@]12CCC(=O)C=C1CC[C@@H]1[C@@H]2CC[C@@]2(C)[C@H]1CC[C@]2(C)O [Methyltestosterone] | 2.7
C[N+]1(C)CCN(c2ccccc2)CC1 [Dimethylphenylpiperazinium Iodide] | -0.3
C[C@]12CC[C@H]3[C@@H](CCC4=CC(=O)CC[C@@]43C)[C@@H]1CC[C@@H]2O [Testosterone] | -0.83
C[C@]12CC[C@H]3[C@@H](CCC4=CC(=O)CC[C@@H]43)[C@@H]1CC[C@@H]2O [19-Nortestosterone] | 1.09
N=C(NCc1ccc(Cl)cc1)SCCCc1c[nH]cn1 [Clobenpropit] | -0.07
Cc1nnc2n1-c1ccc(Cl)cc1C(c1ccccc1)=NC2 [Alprazolam] | 1.57
CC[C@]1(O)CC[C@H]2[C@@H]3CCC4=CCCC[C@@H]4[C@H]3CC[C@@]21C [Ethylestrenol] | 1.02
O=C1Nc2ccc(Cl)cc2C(c2ccccc2Cl)=NC1O (stereo not given) [Lorazepam] | 0.95
Oc1cc2c(cc1O)[C@H]1c3ccccc3CN[C@@H]1CC2 | 2.29
Oc1ccc2c3c1O[C@H]1[C@@H](O)CC[C@@]4(O)[C@@H](C2)N(CC2CCC2)CC[C@]314 [Nalbuphine] | -0.56
c1ccc2c(c1)Nc1ccccc1S2 [Phenothiazine] | 2.62
CCN(C(C)=O)c1cccc(-c2ccnc3c(C#N)cnn23)c1 [Zaleplon] | -0.58
CC(C)CC(N(C)C)C1(c2ccc(Cl)cc2)CCC1 (stereo not given) [Sibutramine hydrochloride] | 0.96
O=C(O)C(Cl)Cl [Dichloroacetic acid] | -0.62
OC1CCCCC1N1CCC(c2ccccc2)CC1 (stereo not given) [Vesamicol hydrochloride] | -0.31
CC(O)(CS(=O)(=O)c1ccc(F)cc1)C(=O)Nc1ccc(C#N)c(C(F)(F)F)c1 (stereo not given) [Bicalutamide] | -0.62
CCCCC/C=C\C/C=C\C/C=C\C/C=C\CCCC(=O)Nc1ccc(O)cc1 | -0.8
COc1cc(N)c(Cl)cc1C(=O)NC1CN2CCC1CC2 (stereo not given) [Zacopride] | -2.43
CS(=O)(=O)Nc1ccc(Cc2noc(-c3ccc4[nH]cc(CCN)c4c3)n2)cc1 | -0.76
C[C@]12Cc3c[nH]nc3C[C@@H]1CC[C@@H]1[C@@H]2CC[C@@]2(C)[C@H]1CC[C@]2(C)O [Stanozolol] | -0.39
COc1cccc(C2(O)CCCCC2CN(C)C)c1 (stereo not given) [Tramadol] | -2.65
COc1ccc2[nH]cc(CCN)c2c1 [5-Methoxytryptamine] | -1.35

Same assay, conditions: stock concentration (mM, diluted 1:100): 10.1

SMILES | HIS4 meiotic recombination assay sensitivity score
NC(=O)OCCCc1ccccc1 [Phenprobamate] | 0.5
C[N+]1(CCC(C(N)=O)(c2ccccc2)c2ccccc2)CCCCC1 [Fenpiverinium bromide] | -1.06
CC[C@@H](C(N)=O)N1CCCC1=O [Levetiracetam] | -0.77
CC(NC(C)(C)C)C(=O)c1cccc(Cl)c1 (stereo not given) [Amfebutamone hydrochloride] | -0.33

Same assay, conditions: stock concentration (mM, diluted 1:100): 11.3

SMILES | HIS4 meiotic recombination assay sensitivity score
CC(C)CC(N(C)C)C1(c2ccc(Cl)cc2)CCC1 (stereo not given) [Sibutramine] | 1.61
